# Pf Dd2 inh: inhibitors of Plasmodium falciparum Dd2 growth | hit rate 4.3% among 120,000 | AID 1347417 | P. falciparum Dd2 growth, SYBR Green, 72 h | Potency, µM (top dose mostly 28.9 µM), without a hit: top-dose activity, negative = inhibition, hits mostly inhibitors; active = well fitted inhibition curve with a large enough effect;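 also: plate controls were DMSO vehicle for no effect and reference drug for full effect; nearly all actives have a fitted effect of over 65% in size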
#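 Readout: SYBR Green fluorescence, 485 nm excitation, 535 nm emission, after ~16 h lysis at 37C. Before that, Dd2-infected red cells (2.5% hematocrit) grew 72 h with compound, 29 uM top final concentration.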
# Numbers without * were called inactive; i = inactive; [ ] = remark or other dose. Many of the other results were omitted from the sample, so hits are more common in it than they were. Potency is read from the fitted curve at half-maximal effect.
SMILES,Pf Dd2 inh
CCn1nc(C)c(CNC(=O)c2ccc(N3CC4CC(C3)[C@H]3CCCC(=O)N3C4)nc2)c1C (some centres not stated),-2%
COc1cccc(C2CCN(Cc3cn(-c4ccccc4)nn3)C2)c1OC (configuration not stated),13µM*
CN(Cc1ccc(F)cc1)Cc1ccccc1C(F)(F)F,-26%[44.1 µM]
Cc1noc2c(-c3cccnc3NCCN(C)C)cc(-c3ccccc3)nc12,i
CCc1ccc(OCC(=O)c2ccc3c(c2)N(CCCC(=O)NCC2CCCO2)C(=O)CO3)cc1 (configuration not stated),-15%
Cc1cc(NC(=O)N(C)CC2CCOCC2)ccc1Br,-12%
CN(C)c1ccc2ncc(Nc3ccccc3Cl)n2n1,-16%[44.1 µM]
Cc1ccc(C(=O)N2CCC(CCC(=O)NC3CCCCCC3)CC2)cc1,-5%
Cc1ccc(NC(=O)c2c(C)oc3ncnc(N4CCCCC4)c23)cc1Cl,-6%
Cc1cccc(N2CCN(c3ncnc4onc(C)c34)CC2)c1C,-5%
COc1ccc(CN2CCc3nn(CC(C)C)c(=O)n3CC2)cc1Cn1ccnc1,7%
Cc1nc2ccccc2n1CCc1nc2c3ccccc3nc(SCC(=O)Nc3cccc(C(F)(F)F)c3)n2n1,i
CCCN(CC1CCOC1)C(=O)c1cc(F)cc(F)c1 (configuration not stated),4%[5.79 µM]
COc1nc2c(cc1CNC(=O)c1ccc(F)cc1)C(=O)N(C1CCCC1)C2,-26%
COc1cccc(CC(=O)Nc2ccc3c(N4CCCCC4)ncnc3c2)c1,11µM*
COc1ccc(-c2ccccc2NC(=O)C2CCCN2S(C)(=O)=O)cc1 (configuration not stated),-6%
CC(C)c1nc2c(c(-c3ccc(O)cc3)n1)CCN(C(=O)c1ccccc1Cl)CC2,i
N#Cc1ccc(S(=O)(=O)N2CCCCCCNC(=O)[C@@H]3CCCC[C@@H]32)cc1,6%
CN(C(=O)c1cc(COc2ccc3c(c2)OCO3)[nH]n1)C1CCOC1 (configuration not stated),-11%
CCN(CC)Cc1cnc2c(C(=O)N[C@H](C(N)=O)C(C)C)cnn2c1,6%
NC(=O)C1(c2nc(-c3ccncc3)nn2-c2ccc3c(c2)OCCO3)CC1,-14%
CN(C)C[C@@H]1CN(Cc2ccncc2)C[C@H]1NC(=O)c1ccc(F)cc1,36%
O=C1CCN(Cc2ccncc2)CCCC(C(=O)NCc2ccc(F)cc2)CCN1 (configuration not stated),-9%
CC1CCCN(Cc2c(O)ccc3c(=O)c(Oc4ccccc4Cl)c(C(F)(F)F)oc23)C1 (configuration not stated),0.89µM*
O=C(NC(=O)c1ccccc1)Nc1ccc(-c2cc(C(F)(F)F)nn2-c2ccccc2)cc1,i
SMILES,Pf Dd2 inh
CSc1ccc(-c2ccc3c(c2)C(=O)N2CCN(C(=O)CC(C)(C)C)C[C@@H]2C(=O)N3)cc1,5.6µM*
CC1=C[C@@H](CNC(=O)CC(C)(C)CC(=O)O)[C@H](C(C)C)C[C@H]1Cc1nc2ccc(F)cc2[nH]1,i
Cc1ccccc1NC(=O)c1c(NC(=O)C(F)(F)F)sc2c1CCCCC2,10µM*
O=C([C@@H]1C[C@H](F)CN1S(=O)(=O)c1cccc(Br)c1)N1CCCCC1,1%
CC(=O)Nc1ccc(OCC(=O)N(C)Cc2ccccc2)nc1,30%
Cc1ccc(C2(O)CCN(c3cc(C(F)(F)F)ccn3)CC2)nc1,-8%
COc1ccc(S(=O)(=O)NCC2CCCN(Cc3ccc(-c4ccco4)cc3)C2)cc1 (configuration not stated),-14%
COc1cc(-c2nc(-c3ccccc3)c(-c3ccc(Br)cc3)[nH]2)cc(OC)c1O,1.4µM*
Cc1ccoc1C(=O)N1CCCn2ccnc2C1c1cnn(C)c1 (configuration not stated),-17%
Cc1nc(N2CCC(NC(=O)c3ccccn3)CC2)cc(C(F)(F)F)n1,-14%
CC(C)(C)NC(=O)C[C@@H]1CCNC[C@@H]1Cc1cc(-c2ccc(C(C)(C)C)cc2)on1,4µM*
CC1=C[C@@H](CNCc2ccccn2)[C@H](C(C)C)C[C@H]1Cc1nnc(-c2ccccc2F)o1,3.2µM*
CC(C)CN(CC(C)C)S(=O)(=O)c1ccc(C(=O)Nc2sc3c(c2C(N)=O)CCN(C(C)C)C3)cc1,58%
Cc1cccc(-n2ncc(C(=O)N3CCN(Cc4ccccc4)CC3)c2C2CCN(C(=O)OC(C)(C)C)CC2)c1,7.9µM*
COc1ccc(NC(=O)CSC2=Nc3ccccc3C3=NC(CCC(=O)NCc4ccc(F)cc4)C(=O)N23)cc1Cl (configuration not stated),11µM*
CCN1c2cc(C(=O)NCc3ccc(OC)c(OC)c3)ccc2C(=O)N2CCCCCC21 (configuration not stated),-23%
O=C(COCc1cc(-c2ccco2)on1)Nc1cccc(Cl)c1Cl,61%
Cc1noc(C)c1-c1cc(-c2cnn(C)c2)cn2cncc12,-9%[44.1 µM]
CC(=O)Nc1cccc(C(=O)N2CCC(n3cc(-c4nc(C)no4)nn3)CC2)c1,-1%
COc1ccc(-c2nc3c(C)cccc3cc2CN(C)Cc2ncc[nH]2)cc1OC,i
CN(C)c1ccc(C(=O)N2CCC[C@H]2c2nc(-c3ccccc3)no2)cc1,0%
COc1ccc(Cl)cc1-c1ccc2c(c1)C(=O)N1C[C@@H](NS(=O)(=O)c3ccc(F)cc3)C[C@H]1C(=O)N2,7.1µM*
O=c1oc2c3c(ccc2c2ccccc12)OCN(Cc1ccccc1Cl)C3,5.6µM*
Cc1cccc(Cn2c(SCc3ccc(C(=O)NC4CCCCC4)cc3)nc3cccnc32)c1,10µM*
O=C(/C=C/c1ccccc1)Nc1cc(-c2nc3ccccc3o2)ccc1Cl,15%
SMILES,Pf Dd2 inh
COc1ccc(N2CC(c3noc(-c4cccc(OC)c4)n3)CC2=O)cc1 (configuration not stated),15%
Cc1ccc(C(=O)N2CCCC3(CC(Cc4ccccc4)=NO3)C2)cc1 (configuration not stated),-9%
CC1CCN(C(=O)C2CCN(c3nc(-c4ccccc4)nc4c3CCC4)CC2)CC1,1%
OCC(Cc1ccco1)Cn1ccnc1-c1ccccn1 (configuration not stated),-9%
Cc1[nH]c2ccccc2c1C1(O)C(=O)N(Cc2ccc(Cl)cc2)c2ccccc21 (configuration not stated),i[5.79 µM]
O=C1[C@@H]2C[C@@H](CN2C(=O)Cc2ccccc2)Oc2ccccc2N1CC1CC1,-22%[44.1 µM]
CCCCOCc1cc(CN2CCN(c3cccc(Cl)c3)CC2)c(O)c2ncccc12,1µM*
Cc1csc(NC(=O)C2(C)COCc3cnc(Nc4ccccc4)nc32)n1 (configuration not stated),i
COc1ccccc1NC(=O)CSc1nc(-c2ccc(C)cc2)nc2c1Cc1c(CO)cnc(C)c1O2,-25%
O=C(CCC1CCCN(S(=O)(=O)c2ccccc2F)C1)NC1CCCCC1 (configuration not stated),i
O=C(N[C@@H]1CN(Cc2ccc(Cl)c(F)c2)C[C@H]1CO)C1CCC1,-27%
COC(=O)[C@H](Cc1ccc(OC)cc1)NC(=O)[C@@H]1CN(S(C)(=O)=O)CCN1S(=O)(=O)c1ccccc1,20%
CSc1ccc2cc(CN3CC[C@@H](O)C3)c(-c3ccc(Cl)cc3)nc2c1,11µM*

# Compound activity: PubChem BioAssay, National Center for Advancing Translational Sciences (NCATS)
